According to PubChem BioAssay AID493115 (The Scripps Research Institute Molecular Screening Center, 2011):
This is one part of the list.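 How the source made its calls: active means mean activation above a set limit carried over from the earlier primary screen; inactive means the rest.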

Target: Caspase-7 (Homo sapiens) (UniProt P55210)
Assay: activation of procaspase-7 enzyme – biochemical, absorbance, human, dual procaspase-3/-7 activator project, confirmation (AID 493115);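 further: 0% = DMSO only and 100% = DMSO with added 5 µM PC-7 enzyme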
Settings: recombinant procaspase-7, Ac-DEVD-pNA absorbance 405 nm; at 8.5 µM; hits give high values; D23A/D198A/D206A mutant that cannot self-cleave

Chain of Caspase-7 (Homo sapiens) (P55210 whole entry D23A/D198A/D206A): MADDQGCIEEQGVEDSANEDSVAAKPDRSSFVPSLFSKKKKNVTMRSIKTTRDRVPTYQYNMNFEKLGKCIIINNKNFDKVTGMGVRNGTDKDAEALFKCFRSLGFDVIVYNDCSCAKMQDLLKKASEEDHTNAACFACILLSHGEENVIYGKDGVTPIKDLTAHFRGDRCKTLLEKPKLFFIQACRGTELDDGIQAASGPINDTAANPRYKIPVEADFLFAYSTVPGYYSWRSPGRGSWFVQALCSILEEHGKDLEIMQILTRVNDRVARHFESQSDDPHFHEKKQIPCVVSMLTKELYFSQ

activation, inactive:
Nc1cccc2c1C(=O)N(Cc1nnc(-c3ccccc3Br)o1)C2=O -35.8%, CCCCOC(=O)Cn1c(=O)n(CC(=O)OCCCC)c2cc(C)ccc21 0.05%, COc1ccccc1N=Cc1c(O)c2ccccc2oc1=O -13.5%, COc1ccc(Nc2ncnc3sc(-c4ccccc4)cc23)c(OC)c1 -12.6%, COc1ccc2sc(-c3ccc(S(C)(=O)=O)cc3)c(C#Cc3cncn3C)c2c1 -34.2%, CC(=O)Oc1ccc2c(C)c(CC(C)O)c(=O)oc2c1 (stereo not given) -34%, COc1ccc(-c2onc3ccc(C(C)=O)cc23)cc1 -35.4%, COc1ccc(Nc2ncc(C(=O)N3CCN(c4ccccc4OC)CC3)c3ccccc23)cc1 2.22%, CNS(=O)(=O)c1cccc(C(=O)NC2CCCc3ccccc32)c1 (stereo not given) 0.28%, COc1ccc(/C=N/Nc2nc3ccccc3c(=O)[nH]2)cc1 0.2%, O=C1OCCN1C(=O)[C@H]1[C@H](c2ccc(F)cc2)C(c2ccccc2)=NN1c1ccc(Br)cc1 -35.1%, Fc1ccc(N2N=C(c3cccs3)CC2c2ccco2)c(F)c1 (stereo not given) -34.9%, CCN(CC)c1ccc2oc(=O)c(C)nc2c1 -21%, CC1(C)Cc2c(C#N)c(SCc3nc4ccccc4[nH]3)nc(N3CCOCC3)c2CO1 -34.3%, CCOC(=O)C1(CCOC)CCN(Cc2cc3ccccc3s2)CC1 2.06%
